# From PubChem BioAssay (EPA / NIEHS)
# The source made the active and inactive calls. The calls were made as follows: active = hit-call score of the fitted dose curve at least 0.9, where 1 is the maximum; inactive = score below 0.9.
# Read-out: Intercellular Adhesion Molecule 1 (ICAM1), ICAM1 (gene 3383)
# Test: LTEA_HepaRG_ICAM1: Life Technologies and Expression Analysis (LTEA) Assay for Intercellular Adhesion Molecule 1 (ICAM1) using HepaRG (AID 2283507)
# Conditions: mRNA level, 48 h; actives raise or lower the signal
# Description: LTEA_HepaRG is a cell based, multiplexed-readout assay that uses HepaRG, a human liver cell line, with measurements taken at 48 hours after chemical dosing on a 96-well plate.LTEA_HepaRG_ICAM1 is one of 102 assay component(s) measured in the LTEA HepaRG cell culture assay. It is a marker of Fibrosis.Data from the assay component LTEA_HepaRG_ICAM1 was analyzed into 1 endpoint. This assay endpoint, LTEA_HepaRG_ICAM1, was analyzed with bidirectional fitting relative to DMSO as the negative control and baseline of activity. Using a type of inducible reporter, measures of mRNA induction for gain or loss-of-signal activity can be used to understand regulation of transcription factor activity. To generalize the intended target to other relatable targets, this assay endpoint is annotated to the cell adhesion molecules intended target family, where the subfamily is Immunoglobulin CAM.
# A total of 1060 chemcials from the ToxCast library were tested in eight-point concentration-response experiments. Cell culture and cytotoxicity assays were conducted at Thermo Fisher Scientific's Custom Services facility (Madison, WI). A single lot of human HepaRG cells (Thermo Fisher Scientific, Frederick, MD) was used for the cell culture experiments. 96-well format collagen type I coated plates of human HepaRG cells were prepared using established methods. Briefly, cryopreserved HepaRG cells were thawed, plated at a density of approximately 100,000 cells/well in HepaRG Thaw, Plate, and General Purpose media (HPRG770, Thermo Fisher Scientific), and incubated for 48 hours. 0.5% DMSO was selected as vehicle control to balance the requisite need of DMSO in HepaRG cultures to maintain differentiation (for example, baseline metabolism, proportions of hepatocytes vs. cholangiocytes), while enabling further hepatic receptor pathway activation (for example, PXR and CAR) in response to chemical exposure. 48 hours after plating, the culture medium was replaced with HepaRG Serum-Free Incudtion Media. Cells were exposed to each test chemical in duplicate and maintained in CO2 incubators for another 48 hours. Chemical plates were thawed to room temperature and 200x concentrations of treatment groups were prepared. 8-point conentration-reponse curves were made with the highest exposure at 100 uM, followed by half-log dilutions, all in 0.5% DMSO. Each test plate contained variouse controls, induction positive controls (1mM phenobarbital), cytotoxicity positive controls ([…] aflatoxin B1), vehicle controls (0.5% DMSO), and total lysis controls (0.5% DMSO). Cell morphology images were taken using an Essen IncuCyte FLR automated microscope, with six 96-well plates imaged in about 24 minutes. Images were captured and exported and JPEG files. Spent culture media was transfered to black-well plates for the LDH assay, and remaining media was sorted at -80 C for later use. Cells were treated with RLT buffer and frozen until shipped for gene expression analysis. Total RNA was isolated from the cell suspension in 75 uL of Buffer RLT (Qiagen, Germantown, MD 20874) by Quintiles/Expression Analysis (Durham, NC) using a custom isolation procedure. Total RNA from each plate well was transferred to a preamplification plate. Fluidigm's 96.96 Dynamic ArrayTM (Fluidigm, Amsterdam, the Netherlands) technology was used for gene expression analyses by quantitative reverse transcription polymerase chain reaction (qRT-PCR, performed by Quintiles/Expression Analysis, Durham, NC)89. Standard TaqManTM Assays (Applied Biosystems/ThermoFisher Scientific, Foster City, CA) were used to assess the expression of 93 genes selected based on their selectivity and sensitivity to important hepatic receptors known to be modulated by environmental chemicals; importance in human hepatocyte functionality; and hepatotoxicity. […]
Structure (SMILES),outcome,AC50
CCOP(=S)(OCC)Oc1nc(Cl)c(Cl)cc1Cl,inactive,
O=C(Nc1ccc2[nH]ccc2c1)c1cc2cc(F)ccc2n1Cc1cccc(F)c1,,12.6 µM (active)
CCC(C)(C)c1ccc(O)c(C(C)(C)CC)c1,inactive,
C[C@@H]1C[C@@H]([C@H](O)CC2CC(=O)NC(=O)C2)C(=O)[C@@H](C)C1,,11.9 µM (active)
Cc1ccccc1N,inactive,
CCOP(=S)(OCC)SCSP(=S)(OCC)OCC,inactive,
CC(C)(OO)c1ccccc1,inactive,
C[C@]12CCC(=O)C[C@@H]1CC[C@@H]1[C@@H]2CC[C@]2(C)[C@@H](O)CC[C@@H]12,inactive,
CCC(=O)C(CC(C)N(C)C)(c1ccccc1)c1ccccc1 (stereo unspecified),inactive,
NC(=O)O,inactive,
ClCC(Cl)CCl,inactive,
C=C(C)C(=O)[O][Sn]([CH2]CCC)([CH2]CCC)[CH2]CCC,,2.12 µM (active)
CC(=O)[O][Hg][c]1ccccc1,,0.558 µM (active)
O=C(O)C(Cl)(Cl)Cl,inactive,
O=C1C2(Cl)C3(Cl)C4(Cl)C(Cl)(Cl)C5(Cl)C3(Cl)C1(Cl)C5(Cl)C24Cl (stereo unspecified),,91.4 µM (active)
O=C(O)C(F)(F)C(F)(F)C(F)(F)C(F)(F)C(F)(F)C(F)(F)F,inactive,

Structure (SMILES),outcome,AC50
COc1cc(-c2ccc(N)c(OC)c2)ccc1N,inactive,
CCCCCCCCc1ccc(O)cc1,inactive,
ClC1(Cl)C2(Cl)C3(Cl)C4(Cl)C(Cl)(Cl)C5(Cl)C3(Cl)C1(Cl)C5(Cl)C24Cl (stereo unspecified),inactive,
CCN1CCC2(CC1)COc1cc3c(cc12)N(C(=O)c1ccc(-c2ccc(-c4nnc(C)o4)cc2C)cc1)CC3,,11.1 µM (active)
O=C(O)C(F)(F)C(F)(F)C(F)(F)C(F)(F)C(F)(F)C(F)(F)C(F)(F)C(F)(F)C(F)(F)C(F)(F)F,inactive,
Cn1sc(Cl)cc1=O,inactive,
CC12CC1(C)C(=O)N(c1cc(Cl)cc(Cl)c1)C2=O (stereo unspecified),inactive,
CC(C)(C)c1cc(O)ccc1O,inactive,
O=[N+]([O-])c1ccc(O)c([N+](=O)[O-])c1,inactive,
CN(C)N=O,inactive,
Oc1cccc2cccnc12,inactive,
O=c1[nH]c(=O)[nH]c(=O)[nH]1,inactive,
CC(C)(C)CC(C)(C)c1ccc(O)cc1,inactive,
C=CC(=O)OCCCCCC(C)C,inactive,
CC(C)(c1ccccc1)c1ccc(O)c(C(C)(C)c2ccccc2)c1,,50 µM (active)
